# Pf apPOL block – Pf-apPOL DNA polymerase inhibition; Recombinant Pf-apPOL, molecular beacon fluorescence, 1.5 h; inhibition, % at 10 µM; AID 1794808; 0.25% of 210,000 active
# mHTT-CaM PPI inh – mHTT-calmodulin interaction abrogation. inhibition, % at 15 µM. AID 1671202. AlphaScreen His-mHTT/GST-CaM binding, luminescence. P42858. 3.6% of 190,000 active;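 note: 0% = both proteins with DMSO and 100% = one protein alone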
# Target sequence (P42858 whole entry, looked up, stated change not applied): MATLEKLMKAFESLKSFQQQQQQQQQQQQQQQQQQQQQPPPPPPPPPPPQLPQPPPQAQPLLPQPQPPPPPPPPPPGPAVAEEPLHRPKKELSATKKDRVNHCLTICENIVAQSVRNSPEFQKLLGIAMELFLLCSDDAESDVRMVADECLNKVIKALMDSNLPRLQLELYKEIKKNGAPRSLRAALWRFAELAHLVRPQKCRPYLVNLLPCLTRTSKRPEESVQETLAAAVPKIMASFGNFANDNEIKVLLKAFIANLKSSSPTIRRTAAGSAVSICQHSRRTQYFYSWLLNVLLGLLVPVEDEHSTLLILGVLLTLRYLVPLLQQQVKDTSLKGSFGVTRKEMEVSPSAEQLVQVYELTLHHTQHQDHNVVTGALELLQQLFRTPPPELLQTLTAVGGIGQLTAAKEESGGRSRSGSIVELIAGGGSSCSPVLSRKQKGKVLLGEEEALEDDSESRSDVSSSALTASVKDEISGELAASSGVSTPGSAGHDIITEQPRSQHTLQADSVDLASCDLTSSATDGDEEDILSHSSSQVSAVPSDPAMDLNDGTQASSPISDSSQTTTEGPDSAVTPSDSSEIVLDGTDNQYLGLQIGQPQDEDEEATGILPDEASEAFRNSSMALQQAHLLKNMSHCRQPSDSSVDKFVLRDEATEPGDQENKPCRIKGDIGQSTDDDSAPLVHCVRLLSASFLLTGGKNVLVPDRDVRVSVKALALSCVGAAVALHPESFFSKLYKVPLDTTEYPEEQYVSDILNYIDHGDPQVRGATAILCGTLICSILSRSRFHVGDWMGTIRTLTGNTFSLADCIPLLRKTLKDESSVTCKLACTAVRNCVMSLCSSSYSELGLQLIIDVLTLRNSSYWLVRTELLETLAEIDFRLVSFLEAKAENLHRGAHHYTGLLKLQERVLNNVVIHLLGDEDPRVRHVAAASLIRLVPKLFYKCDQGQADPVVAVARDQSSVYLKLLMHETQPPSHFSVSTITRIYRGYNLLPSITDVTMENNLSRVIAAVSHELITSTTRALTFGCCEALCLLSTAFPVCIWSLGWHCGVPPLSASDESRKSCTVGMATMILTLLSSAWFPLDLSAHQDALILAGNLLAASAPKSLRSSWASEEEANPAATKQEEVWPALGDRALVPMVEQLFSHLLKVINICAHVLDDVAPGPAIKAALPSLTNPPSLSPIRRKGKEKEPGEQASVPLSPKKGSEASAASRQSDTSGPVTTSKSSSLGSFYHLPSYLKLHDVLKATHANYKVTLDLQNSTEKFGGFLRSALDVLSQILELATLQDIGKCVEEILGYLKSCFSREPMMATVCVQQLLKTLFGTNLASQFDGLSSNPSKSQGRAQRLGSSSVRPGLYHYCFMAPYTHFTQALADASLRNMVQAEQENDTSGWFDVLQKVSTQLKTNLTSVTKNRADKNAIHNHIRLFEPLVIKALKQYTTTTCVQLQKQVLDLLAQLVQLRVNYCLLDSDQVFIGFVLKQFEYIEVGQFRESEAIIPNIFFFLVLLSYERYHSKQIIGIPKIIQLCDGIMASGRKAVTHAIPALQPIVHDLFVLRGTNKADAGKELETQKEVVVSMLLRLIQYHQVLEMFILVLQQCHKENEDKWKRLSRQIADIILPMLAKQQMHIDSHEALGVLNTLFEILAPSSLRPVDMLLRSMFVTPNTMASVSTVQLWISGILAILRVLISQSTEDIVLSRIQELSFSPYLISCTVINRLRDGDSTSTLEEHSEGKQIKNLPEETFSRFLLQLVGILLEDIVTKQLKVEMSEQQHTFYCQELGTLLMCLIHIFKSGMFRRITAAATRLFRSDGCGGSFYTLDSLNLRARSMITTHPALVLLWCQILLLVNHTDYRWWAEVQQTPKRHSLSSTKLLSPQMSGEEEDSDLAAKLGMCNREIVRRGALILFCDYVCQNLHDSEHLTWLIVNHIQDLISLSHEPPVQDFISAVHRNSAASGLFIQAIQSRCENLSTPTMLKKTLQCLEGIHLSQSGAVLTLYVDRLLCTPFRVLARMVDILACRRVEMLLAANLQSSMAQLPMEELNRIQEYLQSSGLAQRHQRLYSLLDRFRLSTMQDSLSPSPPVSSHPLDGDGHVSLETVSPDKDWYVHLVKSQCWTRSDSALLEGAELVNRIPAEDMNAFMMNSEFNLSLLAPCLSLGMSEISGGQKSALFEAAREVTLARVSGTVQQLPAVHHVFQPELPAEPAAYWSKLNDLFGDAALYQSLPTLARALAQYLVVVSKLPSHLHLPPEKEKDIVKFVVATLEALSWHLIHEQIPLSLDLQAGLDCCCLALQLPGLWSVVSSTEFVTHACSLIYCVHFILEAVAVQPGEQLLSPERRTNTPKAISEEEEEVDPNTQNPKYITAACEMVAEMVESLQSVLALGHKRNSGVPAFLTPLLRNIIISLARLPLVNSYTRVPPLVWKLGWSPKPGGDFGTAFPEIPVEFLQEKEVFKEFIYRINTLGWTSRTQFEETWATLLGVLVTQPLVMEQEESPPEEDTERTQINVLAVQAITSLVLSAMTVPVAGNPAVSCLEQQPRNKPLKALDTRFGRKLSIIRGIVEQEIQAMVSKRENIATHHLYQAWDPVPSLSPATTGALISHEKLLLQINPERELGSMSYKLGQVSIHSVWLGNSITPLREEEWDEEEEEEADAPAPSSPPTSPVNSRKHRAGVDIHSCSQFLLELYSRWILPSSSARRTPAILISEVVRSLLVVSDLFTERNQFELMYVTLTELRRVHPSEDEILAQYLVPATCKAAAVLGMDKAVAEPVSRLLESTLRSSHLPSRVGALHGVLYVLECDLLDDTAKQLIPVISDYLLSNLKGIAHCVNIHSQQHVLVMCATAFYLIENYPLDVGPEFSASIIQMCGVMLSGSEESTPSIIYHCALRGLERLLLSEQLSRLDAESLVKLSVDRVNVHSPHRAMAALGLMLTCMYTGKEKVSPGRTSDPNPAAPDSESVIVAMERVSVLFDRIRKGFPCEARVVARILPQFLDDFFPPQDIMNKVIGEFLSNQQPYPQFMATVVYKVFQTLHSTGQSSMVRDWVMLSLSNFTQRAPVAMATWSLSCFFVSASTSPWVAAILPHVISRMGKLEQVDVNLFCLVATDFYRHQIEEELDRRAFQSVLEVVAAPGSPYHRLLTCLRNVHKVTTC
# * marks the source's active call; other numbers are inactive results; . = no result given; + = active, no number; ! = not active in a repeat. The entries come from a sample that favours hits as a whole. Cut-off read from the data, not from the text of the source: active = inhibition above about 50%; inactive = the rest.
SMILES,Pf apPOL block,mHTT-CaM PPI inh
c1c(-c2csnn2)cc(-c2csnn2)cc1-c1csnn1,.,-7
C=CCc1ccccc1OCC(O)CN1CCN(c2ccc(OC)cc2)CC1 (stereo not drawn),0,54*!
O=[N+]([O-])C1=Cc2cc(Br)cc(Br)c2OC1c1ccc2c(c1)OCO2 (stereo not drawn),-5,84*
Cc1ccc(N2CCN(c3ccc(N4C(=O)COCC4=O)cc3[N+](=O)[O-])CC2C)cc1 (stereo not drawn),-14,11
CC(=O)c1c(C(C)=O)c(C)n(-c2ccc(N)cc2)c1C,-3,20
CC(C)n1c(CC2CCN(C(=O)c3cc(-c4ccccc4)n[nH]3)C2)nc2cccnc21 (stereo not drawn),5,59*
O=C(Nc1cccc(-c2nc3ccccc3o2)c1)c1cccnc1Cl,74*,0
C=CCNC(=O)c1nc(N2CCCCC2)c2c(C)c(C)n(-c3ccccc3)c2n1,-5,89*
CN1CCN(c2ccc([N+](=O)[O-])c(Sc3cccc4cccnc34)c2)CC1,-1,35
O=C1C=CC(=NOC2=C(ON=C3C=CC(=O)C=C3)C(=O)c3ccccc3C2=O)C=C1,-14,34
COc1ccccc1C1CC(c2ccc(Cl)cc2Cl)Nc2nc(N)nn21 (stereo not drawn),-3,57*
Cc1ccc([C@H]2C[C@H](n3cc(C4CC4)nn3)[C@@H](O)CN2CC2CCCCC2)cc1,-6,30
COc1ccc(NC(=O)c2cc3c(n2C)CCN(Cc2ccc(F)cc2)C3)cc1,-5,99*
O=c1[nH]nc(SCc2ccc(F)cc2)c(=O)[nH]1,1,-5
O=C(Cn1ccc2ccccc21)N1CC(c2nc(-c3cccc(Cl)c3)no2)C1,-3,60*
COc1ccc(C(/C=C2\N(C)c3ccccc3C2(C)C)C[N+](=O)[O-])cc1 (stereo not drawn),0,50
COc1ccc(C(=O)c2ccco2)cc1,56*,-5
COc1cc(C2NC(=S)NC(C)=C2C(=O)OC(C)(C)C)cc(OC)c1OC (stereo not drawn),-7,-2
COc1ccc(-c2ccccc2)cc1NCc1ccc2c(c1)OCO2,-2,57*
Cc1cc(O)cc2c1C(=O)C(=Cc1cccs1)O2,-8,1
CCCc1cc(NC(C)CC)n2c(nc3ccccc32)c1C#N (stereo not drawn),0,-8
CN(C)c1ccc(Nc2nc(-c3ccncc3)cs2)cc1,-1,39
CCCCC(=O)Nc1ccc(NC(=O)Cc2ccccc2)cc1OC,-3,-3
O=C(NCC1CCN(c2cc(-c3cccnc3)[nH]n2)CC1)c1ccc(F)c(Cl)c1,-2,25
CC1=C(C(=O)Nc2ccc(C)c(Cl)c2)C(c2ccccc2Cl)NC(=O)N1 (stereo not drawn),-4,90*
SMILES,Pf apPOL block,mHTT-CaM PPI inh
Cc1cc(OCC(=O)NN)ccc1Cl,0,-5
Cc1ccc(CNC(=O)N2CCc3nc4cc(-c5ccccc5Cl)[nH]n4c(=O)c3C2)cc1,4,53*
O=C(c1ccccc1C(F)(F)F)N1CCN(C(=O)C2CC2c2cccs2)CC1 (stereo not drawn),-1,-5
NCc1cccc(Oc2ccccc2)c1,-13,-5
CC(C)(C)C(=O)Oc1ccc2c(c1)OC(=Cc1ccco1)C2=O,-7,8
COc1ccc(C2/C=C\C(c3ccc(OC)cc3)N(Cc3ccc(F)cc3)C(=O)C(=O)N2Cc2ccc(F)cc2)cc1 (stereo not drawn),-6,38
Cc1cc(-c2ccccc2)n(-c2cc(Nc3cccc(C(F)(F)F)c3)ncn2)n1,-3,93*
CN1C(=C(O)c2ccccc2)C(=O)c2ccccc2S1(=O)=O,-4,-3
CC(O)(CNC(=O)NC12CC3CC(CC(C3)C1)C2)c1ccccc1 (stereo not drawn),1,0
Cc1ccsc1/C=C1\SC(N2CCCCC2)=NC1=O,-4,12
CSc1nnc(-c2nn(C)c3c2CN(C(=O)c2ccc(C#N)cc2)CC3)n1C,-4,-2
COc1ccc(OC)c(NC(=O)c2c(NC(=O)CNCc3ccccc3)sc3c2CCC3)c1,-1,-3
COc1cc(C2=NC(=CC=Cc3ccccc3)C(=O)O2)cc(OC)c1OC,-10,.
O=[N+]([O-])c1ccccc1C1CC(c2ccccc2)=NN1 (stereo not drawn),7,61*
CC(C)CN(CC(C)C)S(=O)(=O)c1cc(Br)cc2c1N(C(=O)C1CC1)CC2,5,0
Cc1ccc2[nH]cc(CCN3CC(C(=O)Nc4nncs4)CC3=O)c2c1 (stereo not drawn),5,-6
N#CC1=C(N)Oc2c(C=Nc3ccccc3)ccc(O)c2C1c1ccccc1[N+](=O)[O-] (stereo not drawn),-10,100*
CC(C)C(=O)N1CCN(c2nc(C(C)C)c3c(c2C#N)CC(C)(C)OC3)CC1,-5,-1
CC(C)=CCc1c(O)cc(O)c2c1OC(c1ccccc1)CC2=O (stereo not drawn),-2,51*
Cc1ccccc1C(=O)N1CCc2c(c(C(=O)NCc3ccc(F)cc3)nn2C)C1,-12,35
Cc1ccccc1C(=O)NCCSc1c(C)[nH]c2ccccc12,3,11
CCN(CC)c1ccc(CNc2ccc3c(c2)ncn3C)cc1,-2,84*
O=C(O)c1cccc(N=Cc2cccc([N+](=O)[O-])c2O)c1,83*,-3
O=C(Nc1cccc(F)c1)C1CC(=O)N(CCc2c[nH]c3ccc(F)cc23)C1 (stereo not drawn),-4,18
C=C[C@@H]1c2ccccc2N(S(=O)(=O)c2ccc(C)cc2)[C@H](c2ccccc2)C1(C#N)S(=O)(=O)c1ccccc1 (stereo partly drawn),1,6
SMILES,Pf apPOL block,mHTT-CaM PPI inh
COc1ccc(NC(=O)CN(c2cccc([N+](=O)[O-])c2)S(C)(=O)=O)cc1Cl,65*,12
Cn1c(=O)c2c(ncn2CC(=O)NC2CCCCCC2)n(C)c1=O,-4,-1
CCOC(=O)N1CCc2nc(NC(=O)c3sc4ccccc4c3Cl)sc2C1,-1,53*
CC(C)C(=O)N1CCN(c2ccc(F)cc2)CC1,-2,2
Cc1ccc(N=C2NC(=O)/C(=C/c3ccco3)S2)cc1,-3,69*
CC1=C(C(=O)Nc2cccc(C(F)(F)F)c2)C(c2ccccc2)C2=C(CC(C)(C)CC2=O)N1 (stereo not drawn),1,92*
Cc1c(Br)c(C(F)(F)F)nn1CC(=O)N1CCCCCC1,-2,-3
CCn1c(-c2ccccc2)c(C)sc1=Nc1cccc([N+](=O)[O-])c1,3,57*
COc1ccccc1NCN1C(=O)S/C(=C\c2ccc(OC)c(OC)c2)C1=O,-5,14
O=C(CSc1cccc2cccnc12)NC1CCCCC1,-2,16
O=C(NCCSc1ncc(-c2ccccc2)[nH]1)NCc1ccc(F)cc1,-16,-4
CCc1cc2c(cc1C=O)OCCO2,17,-7
CC1=NN(C(=O)c2ccccc2)C(O)(c2ccc(Br)cc2)C1 (stereo not drawn),-3,17
S=c1[nH]nc(-c2cc(-c3ccccc3)n[nH]2)n1/N=C/C=C/c1ccco1,.,+
CCc1ccc(C(=O)N2CCc3c(c(-c4nc(-c5ccccc5F)no4)nn3C)C2)cc1,-4,2
O=C1/C(=C/c2cc([N+](=O)[O-])c(Cl)cc2Cl)Sc2ccccc21,4,19
